# Of roughly 8,800 targets only a part is listed; those with a hit were picked by preference. About 0.5% of all pairs of compound and target were hits. A number with no mark means an inactive call.
# How the values were obtained:
# Test in all cases: log2 fold change, soluble protein after heating vs DMSO (PISA); higher = thermal stabilisation; K562 lysate, 10 uM; active = over 0.2 and 3.5 SD of the protein, either way, in both replicates (recomputed)
# [1] = compound: C#Cc1cccc(Nc2ncnc3cc(OCCOC)c(OCCOC)cc23)c1 [erlotinib]
# Method in brief: (§1)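 K562 pellets were dounce-homogenised in PBS pH 7.4 with 1 mM MgCl2, and the crude extract at 1 mg/mL protein was treated with 10 μM compound for 30 min. Aliquots were heated for 3 min across 48°C-58°C, pooled, and brought to 0.5% NP-40 at 4°C; soluble protein was the supernatant after 21,000xg for 90 min. Soluble protein was quantified by TMTpro 16plex LC-MS/MS with channel sums equalised, and reported as log2 fold change in thermal stability against DMSO controls, with values from duplicates.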
# [2] = compound: C/C(=N\NC(=O)C1=CC(=CC=C1)S(=O)(=O)N2CCOCC2)/C3=C(C=CC(=C3)Cl)O
# Method in brief: as §1
# [3] = compound: C1=CC(=CC=C1C2=NC3=C(N2)C=C(C=C3)C(=O)N)OC4=CC=C(C=C4)Cl
# Method in brief: as §1
# [4] = compound: C1=CC2=C(C=CC(=C2)/C=C\3/C(=O)NC(=NCC4=CC=CS4)S3)N=C1
# Method in brief: as §1
# [5] = compound: C1=CC2=NC=CN=C2C=C1/C=C/3\C(=O)NC(=O)S3
# Method in brief: as §1
# [6] = compound: C1=CC=C(C=C1)C2=NC(=C(N2)C3=CC=NC=C3)C4=CC(=C(C=C4)Cl)O
# Method in brief: as §1
# [7] = compound: C1=CC=C2C(=C1)C3=NNC4=CC=CC(=C43)C2=O
# Method in brief: as §1
# [8] = compound: C1CCN(C1)C(=O)NC2=CC=CC(=C2)NC3=NC=C(C(=N3)NCCC4=CN=CN4)Br
# Method in brief: as §1
# [9] = compound: C1CN(CCC1(CC2=CC=C(C=C2)Cl)N)C3=NC=NC4=C3C=CN4
# Method in brief: as §1
# [10] = compound: C1COCCN1CCN2C3=CC=CC=C3N=C2NC(=O)C4=CC(=CC=C4)[N+](=O)[O-] [IRAK-1-4 Inhibitor I]
# Method in brief: as §1
# Sequence of UniProt Q99755 (Q99755 whole entry, looked up): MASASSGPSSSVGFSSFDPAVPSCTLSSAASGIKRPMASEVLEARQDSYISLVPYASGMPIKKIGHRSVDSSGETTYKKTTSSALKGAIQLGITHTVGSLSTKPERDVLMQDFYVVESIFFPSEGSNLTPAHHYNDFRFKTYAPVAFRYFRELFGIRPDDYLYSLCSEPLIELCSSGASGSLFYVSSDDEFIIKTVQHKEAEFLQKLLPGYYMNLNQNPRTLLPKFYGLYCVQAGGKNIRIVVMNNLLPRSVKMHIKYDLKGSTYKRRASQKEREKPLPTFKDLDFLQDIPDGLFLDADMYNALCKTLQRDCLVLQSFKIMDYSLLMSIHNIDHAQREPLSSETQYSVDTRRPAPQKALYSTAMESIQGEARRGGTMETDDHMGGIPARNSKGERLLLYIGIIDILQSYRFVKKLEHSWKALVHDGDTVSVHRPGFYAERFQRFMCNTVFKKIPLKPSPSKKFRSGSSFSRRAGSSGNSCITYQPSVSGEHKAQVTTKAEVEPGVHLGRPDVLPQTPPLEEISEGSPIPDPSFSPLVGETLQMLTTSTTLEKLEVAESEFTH
# Sequence of UniProt P54278 (P54278 whole entry, looked up): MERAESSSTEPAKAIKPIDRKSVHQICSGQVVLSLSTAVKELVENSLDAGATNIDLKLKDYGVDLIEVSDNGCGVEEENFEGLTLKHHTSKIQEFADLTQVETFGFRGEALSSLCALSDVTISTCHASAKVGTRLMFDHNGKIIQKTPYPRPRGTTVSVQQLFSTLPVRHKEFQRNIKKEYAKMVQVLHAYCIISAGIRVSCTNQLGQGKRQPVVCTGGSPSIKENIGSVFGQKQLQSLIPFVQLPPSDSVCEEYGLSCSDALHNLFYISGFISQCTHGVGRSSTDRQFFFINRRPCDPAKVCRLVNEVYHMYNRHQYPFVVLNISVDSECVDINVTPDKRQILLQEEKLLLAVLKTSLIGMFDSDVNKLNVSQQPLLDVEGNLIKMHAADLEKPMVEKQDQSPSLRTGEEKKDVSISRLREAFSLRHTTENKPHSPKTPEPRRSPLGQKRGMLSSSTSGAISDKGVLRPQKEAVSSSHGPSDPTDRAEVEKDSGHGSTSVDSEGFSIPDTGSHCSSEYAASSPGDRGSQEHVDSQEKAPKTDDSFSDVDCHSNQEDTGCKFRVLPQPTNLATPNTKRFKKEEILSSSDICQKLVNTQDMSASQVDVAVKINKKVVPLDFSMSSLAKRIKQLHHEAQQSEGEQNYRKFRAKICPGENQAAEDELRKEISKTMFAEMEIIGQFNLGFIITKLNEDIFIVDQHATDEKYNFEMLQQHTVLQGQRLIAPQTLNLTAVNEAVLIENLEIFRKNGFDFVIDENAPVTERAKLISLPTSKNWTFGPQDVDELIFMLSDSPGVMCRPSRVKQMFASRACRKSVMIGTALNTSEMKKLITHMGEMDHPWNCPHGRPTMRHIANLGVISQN
# Sequence of UniProt Q9BRQ0 (Q9BRQ0 whole entry, looked up): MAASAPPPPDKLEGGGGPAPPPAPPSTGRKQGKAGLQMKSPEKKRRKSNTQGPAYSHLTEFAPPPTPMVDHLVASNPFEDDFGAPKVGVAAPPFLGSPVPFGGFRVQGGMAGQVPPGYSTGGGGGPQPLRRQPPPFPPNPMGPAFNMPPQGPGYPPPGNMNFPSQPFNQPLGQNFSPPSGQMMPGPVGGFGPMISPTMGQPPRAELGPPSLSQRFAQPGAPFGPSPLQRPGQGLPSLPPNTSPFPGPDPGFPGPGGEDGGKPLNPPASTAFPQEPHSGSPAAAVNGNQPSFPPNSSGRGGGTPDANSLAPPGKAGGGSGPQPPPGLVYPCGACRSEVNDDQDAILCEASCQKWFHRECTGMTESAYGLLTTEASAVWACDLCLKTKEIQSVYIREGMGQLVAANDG
# Sequence of UniProt P48736 (P48736 whole entry, looked up): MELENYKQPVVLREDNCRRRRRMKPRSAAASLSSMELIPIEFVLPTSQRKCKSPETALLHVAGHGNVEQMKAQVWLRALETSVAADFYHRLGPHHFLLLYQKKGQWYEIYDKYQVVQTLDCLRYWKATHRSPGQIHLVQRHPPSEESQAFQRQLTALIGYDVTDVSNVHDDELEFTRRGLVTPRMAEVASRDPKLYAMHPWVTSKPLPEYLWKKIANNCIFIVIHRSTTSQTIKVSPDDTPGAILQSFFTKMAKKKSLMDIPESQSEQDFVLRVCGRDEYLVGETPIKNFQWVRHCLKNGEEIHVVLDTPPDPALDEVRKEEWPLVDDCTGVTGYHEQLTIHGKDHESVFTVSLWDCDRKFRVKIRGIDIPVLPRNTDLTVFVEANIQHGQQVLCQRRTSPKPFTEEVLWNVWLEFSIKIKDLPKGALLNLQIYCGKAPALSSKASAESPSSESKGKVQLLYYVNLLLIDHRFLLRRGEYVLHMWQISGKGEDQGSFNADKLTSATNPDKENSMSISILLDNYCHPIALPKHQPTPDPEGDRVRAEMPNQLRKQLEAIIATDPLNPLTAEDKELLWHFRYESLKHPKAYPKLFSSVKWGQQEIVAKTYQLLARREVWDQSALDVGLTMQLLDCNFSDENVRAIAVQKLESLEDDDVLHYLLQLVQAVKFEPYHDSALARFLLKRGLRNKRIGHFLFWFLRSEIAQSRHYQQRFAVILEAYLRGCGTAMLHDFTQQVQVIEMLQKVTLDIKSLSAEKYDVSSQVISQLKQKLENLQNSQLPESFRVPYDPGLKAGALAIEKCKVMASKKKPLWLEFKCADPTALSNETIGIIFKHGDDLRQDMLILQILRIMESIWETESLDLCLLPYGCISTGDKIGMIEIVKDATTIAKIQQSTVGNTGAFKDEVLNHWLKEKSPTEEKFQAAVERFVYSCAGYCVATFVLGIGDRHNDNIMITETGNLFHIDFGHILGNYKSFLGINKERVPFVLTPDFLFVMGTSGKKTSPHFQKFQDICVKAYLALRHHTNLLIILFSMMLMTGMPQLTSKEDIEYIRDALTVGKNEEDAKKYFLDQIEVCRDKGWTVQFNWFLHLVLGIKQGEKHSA
# Sequence of UniProt Q16378 (Q16378 whole entry, looked up): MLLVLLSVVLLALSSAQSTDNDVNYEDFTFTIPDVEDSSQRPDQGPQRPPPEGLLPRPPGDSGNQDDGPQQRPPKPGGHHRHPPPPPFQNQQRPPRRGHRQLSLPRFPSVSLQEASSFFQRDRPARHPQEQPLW
# Sequence of UniProt Q9Y570 (Q9Y570 whole entry, looked up): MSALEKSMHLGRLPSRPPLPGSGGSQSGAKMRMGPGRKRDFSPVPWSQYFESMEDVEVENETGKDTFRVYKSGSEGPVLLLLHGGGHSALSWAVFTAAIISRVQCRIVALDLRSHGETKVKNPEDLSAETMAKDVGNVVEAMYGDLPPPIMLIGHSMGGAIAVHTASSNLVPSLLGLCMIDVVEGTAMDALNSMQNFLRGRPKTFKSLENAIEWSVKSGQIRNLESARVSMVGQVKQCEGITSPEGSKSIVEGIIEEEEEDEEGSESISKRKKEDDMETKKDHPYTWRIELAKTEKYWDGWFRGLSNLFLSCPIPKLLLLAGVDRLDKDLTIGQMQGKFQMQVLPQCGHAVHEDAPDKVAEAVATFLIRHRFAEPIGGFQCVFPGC
# Sequence of UniProt O75928 (O75928 whole entry, looked up): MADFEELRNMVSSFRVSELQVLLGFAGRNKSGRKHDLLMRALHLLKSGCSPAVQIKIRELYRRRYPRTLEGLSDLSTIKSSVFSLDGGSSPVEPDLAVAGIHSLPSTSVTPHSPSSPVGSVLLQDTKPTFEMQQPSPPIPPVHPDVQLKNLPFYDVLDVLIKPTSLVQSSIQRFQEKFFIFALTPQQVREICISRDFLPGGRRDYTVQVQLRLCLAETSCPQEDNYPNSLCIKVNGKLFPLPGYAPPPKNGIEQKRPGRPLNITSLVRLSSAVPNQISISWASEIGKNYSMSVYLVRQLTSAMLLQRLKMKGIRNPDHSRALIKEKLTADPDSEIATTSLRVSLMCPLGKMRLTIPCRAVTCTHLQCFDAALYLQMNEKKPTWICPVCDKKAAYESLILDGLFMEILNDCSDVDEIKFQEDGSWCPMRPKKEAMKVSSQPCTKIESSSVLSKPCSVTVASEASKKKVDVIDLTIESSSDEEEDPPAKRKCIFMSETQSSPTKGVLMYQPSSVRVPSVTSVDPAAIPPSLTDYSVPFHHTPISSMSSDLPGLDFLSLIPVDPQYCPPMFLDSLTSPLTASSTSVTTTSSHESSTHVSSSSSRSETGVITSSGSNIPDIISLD
# Sequence of UniProt P45877 (P45877 whole entry, looked up): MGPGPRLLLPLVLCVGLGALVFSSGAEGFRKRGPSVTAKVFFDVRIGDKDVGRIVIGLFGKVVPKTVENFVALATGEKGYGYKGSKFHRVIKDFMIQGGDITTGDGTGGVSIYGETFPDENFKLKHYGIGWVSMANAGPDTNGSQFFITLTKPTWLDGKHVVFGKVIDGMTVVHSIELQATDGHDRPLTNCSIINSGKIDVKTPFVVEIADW
# Sequence of UniProt O60927 (O60927 whole entry, looked up): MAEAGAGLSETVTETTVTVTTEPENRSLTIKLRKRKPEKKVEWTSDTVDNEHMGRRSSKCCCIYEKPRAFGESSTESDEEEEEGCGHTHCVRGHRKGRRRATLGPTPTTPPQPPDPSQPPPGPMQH
# Sequence of UniProt Q8NAV1 (Q8NAV1 whole entry, looked up): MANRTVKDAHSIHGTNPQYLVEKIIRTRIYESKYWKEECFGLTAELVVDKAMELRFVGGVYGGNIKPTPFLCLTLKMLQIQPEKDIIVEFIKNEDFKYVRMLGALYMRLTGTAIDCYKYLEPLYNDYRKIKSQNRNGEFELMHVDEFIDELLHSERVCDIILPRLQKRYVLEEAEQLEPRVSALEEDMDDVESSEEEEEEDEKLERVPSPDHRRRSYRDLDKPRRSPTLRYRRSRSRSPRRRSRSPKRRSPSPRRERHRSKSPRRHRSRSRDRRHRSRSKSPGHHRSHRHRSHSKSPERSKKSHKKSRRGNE
# Sequence of UniProt Q8TAE6 (Q8TAE6 whole entry, looked up): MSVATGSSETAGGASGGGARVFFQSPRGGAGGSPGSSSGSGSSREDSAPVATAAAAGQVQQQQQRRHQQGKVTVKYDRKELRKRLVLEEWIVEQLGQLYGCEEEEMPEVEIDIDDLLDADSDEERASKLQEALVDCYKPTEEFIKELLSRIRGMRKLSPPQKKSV
Target,log2 fold change [1],log2 fold change [2],log2 fold change [3],log2 fold change [4],log2 fold change [5],log2 fold change [6],log2 fold change [7],log2 fold change [8],log2 fold change [9],log2 fold change [10]
PCBP2 (UniProt F8W0G4),-0.117,-0.36,-0.007,-0.102,0.022,0.005,-0.236,-0.241,0.079,0.093
PELO (UniProt Q9BRX2),0,-0.047,-0.058,-0.014,-0.002,0,-0.038,-0.021,-0.049,0
PRPF38A (UniProt Q8NAV1),-0.012,-0.016,0.049,-0.025,0.044,0.05,0.042,0.005,-0.018,0.057
PHLDB1 (UniProt Q86UU1),0.01,-0.044,0.032,-0.081,-0.031,0.101,-0.158,-0.032,0.068,-0.044
PWP1 (UniProt Q13610),-0.02,-0.025,0.045,0.057,0.007,0,0.031,0.008,-0.032,0.005
PPM1H (UniProt Q9ULR3),-0.048,-0.045,0.25 (active),0.021,-0.049,0.009,0.011,-0.039,0.101,0.037
PDE4DIP (UniProt E9PS60),0.026,-0.056,-0.13,0.044,,,0.039,0.114,0.063,
PHF14 (UniProt O94880),,0.032,,-0.01,-0.06,-0.086,0.045,-0.423,0.432,0.035
PICALM (UniProt H0YCY1),-0.09,,0.108,,,,,,,
PFN3 (UniProt P60673),,-0.231,,-0.078,,,-0.162,-0.041,0.155,
PRADC1 (UniProt Q9BSG0),-0.016,,0.027,,0.018,0,,,,0.017
PHOSPHO2 (UniProt C9JD35),,,,,,,,0.069,-0.21,
PLXND1 (UniProt Q9Y4D7),-0.067,,0.073,,-0.048,-0.016,,,,-0.032
POLR2M (UniProt Q6EEV4),0.011,0.164,-0.025,-0.031,-0.045,,-0.111,0.052,-0.01,
PFN1 (UniProt I3L3D5),,,,,0.054,0.045,,0.009,0.03,0.005
PECR (UniProt Q9BY49),,,,,,,,-0.004,0.056,
PTMA isoform 2 (UniProt P06454),,,,,0.015,,,,,
PRG4 (UniProt Q92954),,,,,-0.296,-0.027,,,,0.057
PIAS2 (UniProt O75928),0.043,-0.277,0.035,0,,0.019,0.039,0.037,-0.002,0.053
PIK3CG (UniProt P48736),0.045,0,-0.011,0.045,,-0.047,-0.005,0,0.003,-0.011
PCBP2 (UniProt F8VRH0),0.084,,-0.182,,,-0.092,,,,0.11

Target,log2 fold change [1],log2 fold change [2],log2 fold change [3],log2 fold change [4],log2 fold change [5],log2 fold change [6],log2 fold change [7],log2 fold change [8],log2 fold change [9],log2 fold change [10]
PHKG1 isoform 2 (UniProt Q16816),0.003,-0.127,0.187,0.061,,0.029,0.399,0.157,0.014,-0.102
PIP4K2A (UniProt P48426),-0.04,-0.239 (active),0.032,0.001,0.225,0.135,0.105,0.103,-0.006,-0.007
PNPLA4 (UniProt P41247),,0.064,,0.1,,0.051,0.1,0.086,0.09,-0.001
PPP2R5C isoform 2 (UniProt Q13362),0.003,0.044,0.024,-0.046,0.186,0.024,0.013,,,0.052
PRPF6 (UniProt O94906),0.018,0.038,-0.003,-0.035,0.001,0.037,-0.018,-0.056,-0.032,-0.046
NA (UniProt Q4G0T1),-0.178,,0.348 (active),,,0.017,,,,0.002
PDIA4 (UniProt P13667),-0.011,0.062,0.005,-0.017,-0.008,0.006,0,0.04,0.007,-0.001
POLR2F (UniProt U3KPV3),,,,,,,,-0.055,0.084,
PMS2 (UniProt P54278),0.036,0.012,-0.058,-0.005,-0.015,-0.028,-0.032,-0.013,0.012,0.001
PYGO2 (UniProt Q9BRQ0),-0.047,,0.045,,-0.039,0.115,,0.012,0.049,0.051
PPP1R14C (UniProt Q8TAE6),,0.018,,-0.092,-0.05,0.001,0.021,0.052,-0.02,-0.014
PRIM2 (UniProt P49643),0.05,-0.12,0.032,0.007,-0.006,0.011,0.005,-0.016,0.017,0.027
PIP5K1A (UniProt Q99755),0.036,,-0.14,,0.022,-0.062,,,,-0.195
PEX2 (UniProt P28328),0.106,-0.731 (active),0.068,0.048,-0.128,0.082,-0.119,,,-0.04
PPME1 (UniProt Q9Y570),0.129,,0.003,,-0.09,,,-0.025,-0.033,
PRR4 (UniProt Q16378),-0.097,1.59,-0.193,-0.167,,-0.11,-0.484,-0.127,1.09,-0.048
PRRG1 (UniProt O14668),,,,,,-0.006,,,,0.06
PIK3CD (UniProt O00329),-0.014,-0.162,-0.095,0.034,0.091,-0.031,0.098,,,0.109
PPP1R11 (UniProt O60927),-0.046,,0.015,,0.01,0.004,,0,-0.03,0.132
PPIC (UniProt P45877),0.049,-0.042,0.119,0.025,0.265,-0.032,0.036,,,0.06
POM121C (UniProt A8CG34),0.001,,0.027,,0.032,-0.064,,,,-0.069
